Reference: PubChem BioAssay (Tox21)
Inconclusive results are not listed. Calls of active or inactive are those of the source. Unless noted, the call rests on the fitted dose curve.

Key:
[1] = Nuclear factor erythroid 2-related factor 2/antioxidant responsive element (Nrf2/ARE) small molecule agonists: luciferase reporter gene qHTS assay in human keratinocytes (AID 1919969); further: nearly all actives have a fitted effect of over 35% in size
[2] = molecular target: Gonadotropin-releasing hormone receptor (Homo sapiens) (UniProt P30968); experiment: Human gonadotropin-releasing hormone receptor (GnRHR) small molecule agonists, calcium flux assay in GnRHR-HEK293 cells (AID 1920063); further: nearly all actives have a fitted effect of over 35% in size
Summary of the method: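 Cells: HEK293 stably expressing human GnRHR. Steps: overnight (18 h) culture, 1 h calcium dye loading at 37 C, compound addition, kinetic fluorescence read at 480/540 nm. Each compound tested at 15 concentrations in triplicate.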

[3] = molecular target: KiSS-1 receptor (Homo sapiens) (UniProt Q969F8); experiment: Human kisspeptin (KISS1R) small molecule agonists, calcium flux assay in KISS1R-HEK293 cells (AID 1920064; active means well fitted activation curve with a large enough effect in the repeat runs)
Summary of the method: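 Cells plated and incubated 18 h; dye added, 1 h at 37 C; compounds in DMSO pinned in; signal read at 480/540 nm every second for 3 min. Each compound tested at 15 concentrations in triplicate.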

[4] = G protein-coupled receptor (GPCR) small molecule agonists, calcium flux assay: HEK293 wild type cell line counter screen (AID 1920065)
Summary of the method: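 Counter-screen of the Tox21 10K library for non-specific calcium release: dye-loaded cells received compounds in DMSO and were monitored by kinetic fluorescence (480/540 nm, 3 min). Fifteen concentrations, run in triplicate.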

[5] = p53 small molecule agonists, cell-based qHTS assay with human liver microsomes (AID 1963577);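 further: p53 response element beta-lactamase reporter cells with liver microsomes plus NADPH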
Summary of the method: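 Metabolically competent format: test substances, human liver microsomes and NADPH (both 0.5 mg/mL final) incubated with p53RE-bla cells 16 h at 37 C. Beta-lactamase reporter signal then quantified by fluorescence.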

[6] = p53 small molecule agonists, cell-based qHTS assay with rat liver microsomes (AID 1963578)
Summary of the method: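 Each plate received p53RE-bla cells, then compound, then rat liver microsomes and NADPH (both 0.5 mg/mL final). Plates were held 16 h at 37 C, and beta-lactamase activity was detected with LiveBLAzer over 2 h.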

[7] = p53 small molecule agonists, cell-based qHTS assay with human liver microsomes: qHTS cell viability counter screen (AID 1963579); further: nearly all actives have a fitted effect of over 45% in size
Summary of the method: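 Tox21 library compounds, delivered from DMSO stocks, were tested on p53RE-bla cells together with 0.5 mg/mL human liver microsomes and 0.5 mg/mL NADPH (final) over 16 h at 37 C; CellTiter-Glo luminescence served as the cytotoxicity measure.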

[8] = p53 small molecule agonists, cell-based qHTS assay with rat liver microsomes: qHTS cell viability counter screen (AID 1963580); further: nearly all actives have a fitted effect of over 45% in size
Summary of the method: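 p53RE-bla HCT-116 cells (4,000/well) rested 5 h at 37 C, then given Tox21 compounds in DMSO with rat liver microsomes (0.5 mg/mL final) plus NADPH (0.5 mg/mL final) for 16 h at 37 C. Viability read by CellTiter-Glo luminescence after 30 min at room temperature.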

[9] = p53 small molecule agonists, cell-based qHTS assay: qHTS cell viability counter screen (AID 1963581); further: nearly all actives have a fitted effect of over 45% in size
Summary of the method: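 Cells: HCT-116 with p53 response element-driven beta-lactamase. Treatment: 16 h, 37 C, compounds in DMSO. Read: CellTiter-Glo luminescence after 30 min RT.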

[10] = p53 small molecule agonists, cell-based qHTS assay (AID 1963582; active means well fitted activation curve with a large enough effect in the signal ratio in the repeat runs, not every such curve was filed as active; the % refers to the signal ratio)
Summary of the method: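 Quantitative HTS in p53RE-bla cells: after a 5 h settling period, compounds delivered in DMSO were left on cells for 16 h at 37 C, and reporter induction was measured as fluorescence following 2 h substrate loading.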

[11] = molecular target: 5-hydroxytryptamine receptor 2A (Homo sapiens) (UniProt P28223); experiment: 5-hydroxytryptamine receptor 2A (HTR2A) small molecule antagonists, cell-based qHTS assay (AID 1963586); further: nearly all actives have a fitted effect of over 45% in size
Summary of the method: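 Antagonist-mode intracellular calcium assay: DOI (4 nM) added after 5 min compound pre-incubation at room temperature to dye-loaded HTR2A-CHO cells. Fluorescence followed for 3 min, sampled every second.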

[12] = molecular target: 5-hydroxytryptamine receptor 2A (Homo sapiens) (UniProt P28223); experiment: 5-hydroxytryptamine receptor 2A (HTR2A) small molecule agonists, cell-based qHTS assay (AID 1963587); further: nearly all actives have a fitted effect of over 30% in size
Summary of the method: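 HTR2A-CHO cells, plated 18 h at 37 C/5% CO2, dye-loaded 1 h at 37 C; compounds in DMSO added by pin tool (agonist mode). Intracellular calcium flux read as kinetic fluorescence on FDSS over 2 min at 1 s intervals.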

[13] = molecular target: Muscarinic acetylcholine receptor M1 (Homo sapiens) (UniProt P11229); experiment: Cholinergic receptor muscarinic 1 (CHRM1) small molecule agonists, cell-based qHTS assay (AID 1963589); further: nearly all actives have a fitted effect of over 35% in size
Summary of the method: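 Agonist-mode qHTS in CHO cells stably carrying human muscarinic M1. Intracellular calcium is tracked by fluorescence every second after compound transfer; each compound runs at 15 concentrations in three independent runs.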

[14] = cAMP Responsive Elements (CRE) small molecule agonists, cell-based qHTS assay (AID 1963590)
Summary of the method: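 Agonist mode qHTS in CRE-bla HEK 293T cells: compounds dosed from DMSO for 3 h at 37 C/5% CO2, followed by LiveBLAzer B/G FRET substrate for 2 h at room temperature.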

[15] = cAMP Responsive Elements (CRE) small molecule antagonists, cell-based qHTS assay (AID 1963591; active means well fitted inhibition curve with a large enough effect in the signal ratio in the repeat runs, not every such curve was filed as active; the % refers to the signal ratio)
Summary of the method: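 Antagonist mode: test compounds are co-incubated with the adenylyl cyclase activator NKH477 (0.25 uM final) on CRE-bla HEK293T cells for 3 h at 37 °C, followed by LiveBLAzer substrate loading.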

[16] = molecular target: Beta-2 adrenergic receptor (Homo sapiens) (UniProt P07550); experiment: Adrenergic beta2 receptor (ADRB2) small molecule antagonists, cell-based qHTS assay (AID 1963592); further: series mostly up to about 92 µM; nearly all actives have a fitted effect of over 50% in size
Summary of the method: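 Cells (CHO, stable ADRB2 overexpression) incubated 18-20hr at 37C; compounds added from DMSO; agonist mix (1nM isoproterenol, 100uM IBMX, 25uM Ro-20-1724) added; 0.5hr RT; d2-cAMP and anti-cAMP-cryptate added; 1hr RT; 665/615 nm read.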

[17] = molecular target: Beta-2 adrenergic receptor (Homo sapiens) (UniProt P07550); experiment: Adrenergic beta2 receptor (ADRB2) small molecule agonists, cell-based qHTS assay (AID 1963593);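 further: CHO cells stably overexpressing human ADRB2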
Summary of the method: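 CHO cells stably over-expressing ADRB2 were plated overnight at 37C, then dosed with compounds plus a stimulation mix containing 100uM IBMX and 25uM Ro-20-1724 for 0.5hr at room temperature. cAMP was measured by HTRF competition, 1hr.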

[18] = molecular target: D(2) dopamine receptor (Homo sapiens) (UniProt P14416); experiment: Dopamine D2 receptor (DRD2) small molecule agonists, cell-based qHTS assay (AID 1963594); further: nearly all actives have a fitted effect of over 35% in size
Summary of the method: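 HEK293 cells stably expressing DRD2 were cultured 24 h at 37 C, then given Ro20-1724 (0.1 mM final) and compounds for 10 min at room temperature. NKH477 (200nM) was then added for 30 min. cAMP was read by HTRF.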

[19] = molecular target: Muscarinic acetylcholine receptor M1 (Homo sapiens) (UniProt P11229); experiment: Cholinergic receptor muscarinic 1 (CHRM1) small molecule antagonists, cell-based qHTS assay (AID 1963588); further: nearly all actives have a fitted effect of over 40% in size
Summary of the method: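 CHRM1-CHO calcium-flux assay, antagonist mode. Cells were seeded 18 h, dye-loaded 1 h at 37 C and given compound for 5 min at RT, then acetylcholine was added at 50nM. FDSS fluorescence was read 3 min; 15 concentrations, three runs.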

[20] = molecular target: D(2) dopamine receptor (Homo sapiens) (UniProt P14416); experiment: Dopamine D2 receptor (DRD2) small molecule antagonists, cell-based qHTS assay (AID 1963595; active means well fitted inhibition curve with a large enough effect in the signal ratio in the repeat runs, with a control signal flat; the % refers to the signal ratio)
Summary of the method: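 Antagonism was scored as restored cAMP in HEK293-DRD2 cells. These cells were stimulated with 200 nM NKH477 and 12 nM quinpirole for 30 min at room temperature, in the presence of 0.1 mM Ro20-1724.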

Measured: Potency

Sequence of 5-hydroxytryptamine receptor 2A (Homo sapiens) (P28223 whole entry, looked up): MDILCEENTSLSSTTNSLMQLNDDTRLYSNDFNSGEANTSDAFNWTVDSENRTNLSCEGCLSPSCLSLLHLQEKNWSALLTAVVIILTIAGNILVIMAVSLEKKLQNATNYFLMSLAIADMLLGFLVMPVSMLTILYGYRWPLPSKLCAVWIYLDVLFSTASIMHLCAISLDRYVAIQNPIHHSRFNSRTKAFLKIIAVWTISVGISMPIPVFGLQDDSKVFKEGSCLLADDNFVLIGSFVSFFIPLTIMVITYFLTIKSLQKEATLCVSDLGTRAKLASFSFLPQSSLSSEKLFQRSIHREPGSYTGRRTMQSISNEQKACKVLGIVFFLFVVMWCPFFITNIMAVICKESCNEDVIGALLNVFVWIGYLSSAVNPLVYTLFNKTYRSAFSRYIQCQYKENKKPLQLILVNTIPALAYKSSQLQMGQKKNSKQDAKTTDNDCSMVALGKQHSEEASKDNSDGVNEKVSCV
Sequence of Beta-2 adrenergic receptor (Homo sapiens) (P07550 whole entry, looked up): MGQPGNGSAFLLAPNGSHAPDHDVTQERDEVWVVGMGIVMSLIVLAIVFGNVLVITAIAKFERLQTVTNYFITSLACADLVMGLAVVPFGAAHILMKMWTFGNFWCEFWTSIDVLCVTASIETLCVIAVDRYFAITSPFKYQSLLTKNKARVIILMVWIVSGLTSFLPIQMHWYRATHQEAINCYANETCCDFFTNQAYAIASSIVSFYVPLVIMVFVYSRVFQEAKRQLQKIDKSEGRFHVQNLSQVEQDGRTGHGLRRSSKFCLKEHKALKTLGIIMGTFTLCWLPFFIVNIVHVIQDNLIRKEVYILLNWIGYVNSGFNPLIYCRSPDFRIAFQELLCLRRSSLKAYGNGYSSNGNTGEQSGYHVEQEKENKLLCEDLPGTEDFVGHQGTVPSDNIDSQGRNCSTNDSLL
Sequence of KiSS-1 receptor (Homo sapiens) (Q969F8 whole entry, looked up): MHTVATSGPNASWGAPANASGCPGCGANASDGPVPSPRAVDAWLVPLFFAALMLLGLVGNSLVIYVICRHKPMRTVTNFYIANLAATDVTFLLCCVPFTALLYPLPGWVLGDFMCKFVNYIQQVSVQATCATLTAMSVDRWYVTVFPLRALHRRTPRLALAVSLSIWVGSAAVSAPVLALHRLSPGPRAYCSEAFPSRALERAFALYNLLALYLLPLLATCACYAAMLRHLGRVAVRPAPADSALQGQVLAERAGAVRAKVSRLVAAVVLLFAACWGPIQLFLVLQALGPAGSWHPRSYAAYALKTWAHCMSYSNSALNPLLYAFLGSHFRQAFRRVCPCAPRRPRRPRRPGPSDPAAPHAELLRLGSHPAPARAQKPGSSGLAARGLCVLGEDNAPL
Sequence of D(2) dopamine receptor (Homo sapiens) (P14416 whole entry, looked up): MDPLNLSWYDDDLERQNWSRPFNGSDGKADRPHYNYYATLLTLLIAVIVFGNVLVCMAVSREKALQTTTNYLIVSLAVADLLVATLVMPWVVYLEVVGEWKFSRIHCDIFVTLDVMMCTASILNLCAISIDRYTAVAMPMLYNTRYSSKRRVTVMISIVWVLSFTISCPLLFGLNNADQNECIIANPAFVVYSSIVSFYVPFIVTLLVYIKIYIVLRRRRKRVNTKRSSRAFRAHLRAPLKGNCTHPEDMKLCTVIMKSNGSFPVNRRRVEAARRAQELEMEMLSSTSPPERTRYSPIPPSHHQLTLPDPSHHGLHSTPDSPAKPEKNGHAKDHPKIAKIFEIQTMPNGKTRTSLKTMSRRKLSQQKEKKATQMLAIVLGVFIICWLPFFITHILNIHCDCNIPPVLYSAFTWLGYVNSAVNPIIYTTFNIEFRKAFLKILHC
Sequence of Gonadotropin-releasing hormone receptor (Homo sapiens) (P30968 whole entry, looked up): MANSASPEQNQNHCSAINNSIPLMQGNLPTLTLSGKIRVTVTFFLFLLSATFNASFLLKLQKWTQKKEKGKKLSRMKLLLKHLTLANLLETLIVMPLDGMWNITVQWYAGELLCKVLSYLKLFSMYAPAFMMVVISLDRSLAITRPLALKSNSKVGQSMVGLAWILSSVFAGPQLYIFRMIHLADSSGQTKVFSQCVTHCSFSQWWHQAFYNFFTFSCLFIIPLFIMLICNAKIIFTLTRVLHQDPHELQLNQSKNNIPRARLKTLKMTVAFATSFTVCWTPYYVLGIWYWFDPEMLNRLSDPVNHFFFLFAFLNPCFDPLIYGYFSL
Sequence of Muscarinic acetylcholine receptor M1 (Homo sapiens) (P11229 whole entry, looked up): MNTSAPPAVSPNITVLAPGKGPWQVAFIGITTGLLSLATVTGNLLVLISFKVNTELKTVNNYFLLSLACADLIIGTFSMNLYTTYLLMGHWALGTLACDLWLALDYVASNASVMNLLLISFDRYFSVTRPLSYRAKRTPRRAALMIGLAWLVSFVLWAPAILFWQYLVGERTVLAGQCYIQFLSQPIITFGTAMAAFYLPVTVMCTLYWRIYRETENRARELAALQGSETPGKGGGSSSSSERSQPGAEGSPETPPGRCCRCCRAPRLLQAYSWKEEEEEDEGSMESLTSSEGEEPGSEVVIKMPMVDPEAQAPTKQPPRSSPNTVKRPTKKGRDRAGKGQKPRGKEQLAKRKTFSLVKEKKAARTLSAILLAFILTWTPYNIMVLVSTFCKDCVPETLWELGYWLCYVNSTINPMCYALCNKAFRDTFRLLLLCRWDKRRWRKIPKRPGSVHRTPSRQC

C/C=C(\C)C(=O)OC/C=C(\C)CCC=C(C)C
not listed: [19] | [20]
inactive: all other assays above

CCCOC(C)=O
inactive: all assays above

CC(C)(C)C(=O)C(Oc1ccc(Cl)cc1)n1ccnc1 (stereo not given)
not listed: [16]
inactive: all other assays above

CC(C)COC(=O)c1ccc(N)cc1
not listed: [17]
inactive: all other assays above

C(/C=C/C=C/Nc1ccccc1)=Nc1ccccc1
inactive: all assays above

C=CCOC(=O)CCCCCC
not listed: [16]
inactive: all other assays above
